Here are results for 40 compounds from PubChem BioAssay (NCI).

The structures appear in SMILES notation. The panel holds about 79,000 compounds, 15% with a hit somewhere; the sample as a whole holds those more often. Values without a mark were called inactive. The source made the active and inactive calls. Cut-off read from the data, not from the text of the source: active = growth inhibition above about 70%; inactive = the rest.

One assay is described as follows: NCI Yeast Anticancer Drug Screen. Data for the rad50 strain (AID 155).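 Note: 0% = growth of vehicle-only cultures of the same strain.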 Particulars: S. cerevisiae rad50 strain growth inhibition; at 50.0 µM; hits give high values. An outline of the steps: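 Compounds were tested on a yeast strain with an engineered DNA damage repair alteration; the reported value is growth inhibition normalised to vehicle treatment.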
For `CCCC#CCN(C(C)C)C(C)C`, the growth inhibition was -12.4%.

As to `O=C(NNC(=O)c1ccc2ccccc2n1)c1ccc2ccccc2n1`, the growth inhibition was 5.2%.

For the compound `O=C(O)c1ccc(-n2cnc3c(=O)[nH]cnc32)cc1`, the growth inhibition was -8.6%.

With `O=C(COc1ccccc1[N+](=O)[O-])Nc1cccnc1`, the growth inhibition was -18.9%.

As to `Cc1cc(C)c2c(c1)Nc1ccccc1P2c1ccccc1` (stereo unspecified), the growth inhibition was 11.2%.

Consider `COc1ccc(NC(=O)Nc2ccc(SC)cc2)c(Cl)c1`, for which the growth inhibition was 0.75%.

With `Cc1ccc(S(=O)(=O)C(Sc2ccccc2)=S=NC(C)(C)C)cc1`, the growth inhibition was 89.8% (active).

As to `CCC(CO)(CO)CBr`, the growth inhibition was 3.75%.

Regarding `O=S(=O)(Oc1ccc(Cl)cc1)c1cccc(S(=O)(=O)Oc2ccc(Cl)cc2)c1`, the growth inhibition was 12.8%.

With `CCCCC(=O)CCCCCCCCC(=O)CCCC`, the growth inhibition was 0.7%.

Consider `O=C(O)CNCc1ccc(F)cc1`, for which the growth inhibition is -1.85%.

Turning to `Cc1ccc(S(=O)(=O)OC2C(CI)OCOC(CI)C2OS(=O)(=O)c2ccc(C)cc2)cc1` (stereo unspecified), the growth inhibition is -1.05%.

As to `N#C/C(=C\c1c2ccccc2c(Cl)c2ccccc12)C(N)=S`, the growth inhibition is 34.2%.

Consider `COC(=O)C1(CC(=O)c2ccncc2)NC(=S)NC(=O)C1C#N` (stereo unspecified), for which the growth inhibition is 2%.

As for `Cc1cccc(Cl)c1OCC(=O)Nc1ccccc1`, the growth inhibition is 20.9%.

For the compound `CN(C)c1nc(OC2C(C3COC(C)(C)O3)OC3OC(C)(C)OC32)nc(N(C)C)n1` (stereo unspecified), the growth inhibition is 36.9%.

In the case of `O=C(CCCCCCC(=O)C[N+]12CCC(CC1)C(O)C2)C[N+]12CCC(CC1)C(O)C2` (stereo unspecified), the growth inhibition was 39.1%.

For `O=c1c2ccccc2c(=O)c2c1ccc1[nH]c3ccccc3sc12`, the growth inhibition is -7.15%.

Regarding `Cc1ccc(S(=O)(=O)NC(=O)NC23CC4CC(CC(F)(C4)C2)C3)cc1`, the growth inhibition is 37.9%.

Consider `Cc1[nH]c(=O)nc(CC(O)(c2ccccc2)c2ccccc2)c1-c1ccccc1`, for which the growth inhibition is -31.6%.

Take `CC(C)C(Nc1ncnc2nc[nH]c12)C(=O)O` (stereo unspecified): the growth inhibition was -25.6%.

The next assay is described as follows: NCI Yeast Anticancer Drug Screen. Data for the mec2-1 strain (AID 157). Particulars: S. cerevisiae mec2-1 strain, at 50.0 µM, hits give high values. An outline of the steps: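 Readout is yeast growth inhibition, normalised to vehicle-treated controls, in the mec2-1 strain exposed to compound.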
`CC(=O)CCCCCCCCCCCCCC(C)=O`: the growth inhibition was -5.1%.

As for `CC(C)CCC(=O)C(C)C`, the growth inhibition is -9.55%.

With `CCC(=O)OCCCCCCOC(=O)CC`, the growth inhibition was 6%.

Regarding `CCC(=O)Cc1ccc(OC)c(OC)c1`, the growth inhibition is -3.5%.

For the compound `NC(=O)NC(=O)NCc1ccccc1`, the growth inhibition was 0.35%.

As for `CC(O)CN1CNC(=S)NC1` (stereo unspecified), the growth inhibition is -39.3%.

Take `COC(=O)C1(C2(C(=O)OC)NC(C)=C(c3ccccc3)C(=O)O2)NC(C)=C(c2ccccc2)C(=O)O1` (stereo unspecified): the growth inhibition was -7.3%.

Turning to `c1ccc2c3c(ccc2c1)OCCOCCOc1ccc2ccccc2c1-3`, the growth inhibition was 84.8% (active).

Consider `CN(c1ncc(Cc2cnc(N(C)C3CCN(Cc4ccccc4)CC3)nc2)cn1)C1CCN(Cc2ccccc2)CC1`, for which the growth inhibition was -5.95%.

On to `O=c1[nH]c(Nc2ccc(F)c(Cl)c2)nc2nc[nH]c12`, for which the growth inhibition was 6.85%.

For `Cc1cc(O)cc(C)c1Cl`, the growth inhibition is -25.9%.

Consider `O=C(O)C(Cc1c[nH]c2ccccc12)N1C(=O)c2ccccc2C1=O` (stereo unspecified), for which the growth inhibition was 26.6%.

`Cn1c(O)c(C=Nc2ccccc2Cl)c(=O)n(C)c1=O`: the growth inhibition was -4.65%.

On to `Cc1cccc(-c2nc(N)nc(N)n2)c1`, for which the growth inhibition is -9.45%.

`CCCCN(CCCC)CC(CC)N(CCCC)CCCC` (stereo unspecified): the growth inhibition is 1.8%.

Take `CCOC(=O)CCCN1CCC=C(C#N)C1`: the growth inhibition is -2.2%.

As for `CC1=CN(c2ccccc2)S2=C1c1sc3c(c1N2c1ccc(Br)cc1)CCCC3` (stereo unspecified), the growth inhibition was -21.9%.

`CC(=O)c1ccc(O)c(CN(C2CCCCC2)C2CCCCC2)c1O`: the growth inhibition is -10.3%.

Regarding `O=C(CC(=O)Nc1ccccc1)NNC(Sc1ccccc1)c1cc(N=Nc2ccc(Br)cc2)ccc1O` (stereo unspecified), the growth inhibition was 14.1%.

Turning to `CCCC#CCN(C(C)C)C(C)C`, the growth inhibition is 1.65%.

`O=C(NNC(=O)c1ccc2ccccc2n1)c1ccc2ccccc2n1`: the growth inhibition was 2.45%.

Regarding `O=C(O)c1ccc(-n2cnc3c(=O)[nH]cnc32)cc1`, the growth inhibition is -12.9%.

For `O=C(COc1ccccc1[N+](=O)[O-])Nc1cccnc1`, the growth inhibition was -10.8%.

Take `Cc1cc(C)c2c(c1)Nc1ccccc1P2c1ccccc1` (stereo unspecified): the growth inhibition was 14.2%.

`COc1ccc(NC(=O)Nc2ccc(SC)cc2)c(Cl)c1`: the growth inhibition is 5.6%.

As for `Cc1ccc(S(=O)(=O)C(Sc2ccccc2)=S=NC(C)(C)C)cc1`, the growth inhibition was 81.5% (active).

Regarding `CCC(CO)(CO)CBr`, the growth inhibition was -1.1%.

For `O=S(=O)(Oc1ccc(Cl)cc1)c1cccc(S(=O)(=O)Oc2ccc(Cl)cc2)c1`, the growth inhibition is 1.6%.

`CCCCC(=O)CCCCCCCCC(=O)CCCC`: the growth inhibition is -8.65%.

Consider `O=C(O)CNCc1ccc(F)cc1`, for which the growth inhibition was -10%.

For `Cc1ccc(S(=O)(=O)OC2C(CI)OCOC(CI)C2OS(=O)(=O)c2ccc(C)cc2)cc1` (stereo unspecified), the growth inhibition is -7.3%.

`N#C/C(=C\c1c2ccccc2c(Cl)c2ccccc12)C(N)=S`: the growth inhibition is 24.9%.

Regarding `COC(=O)C1(CC(=O)c2ccncc2)NC(=S)NC(=O)C1C#N` (stereo unspecified), the growth inhibition was -11.8%.

Take `Cc1cccc(Cl)c1OCC(=O)Nc1ccccc1`: the growth inhibition was 10.1%.

`CN(C)c1nc(OC2C(C3COC(C)(C)O3)OC3OC(C)(C)OC32)nc(N(C)C)n1` (stereo unspecified): the growth inhibition was -9.65%.

In the case of `O=C(CCCCCCC(=O)C[N+]12CCC(CC1)C(O)C2)C[N+]12CCC(CC1)C(O)C2` (stereo unspecified), the growth inhibition was 4.2%.

With `O=c1c2ccccc2c(=O)c2c1ccc1[nH]c3ccccc3sc12`, the growth inhibition is -1.75%.

As to `Cc1ccc(S(=O)(=O)NC(=O)NC23CC4CC(CC(F)(C4)C2)C3)cc1`, the growth inhibition is 21.4%.

`Cc1[nH]c(=O)nc(CC(O)(c2ccccc2)c2ccccc2)c1-c1ccccc1`: the growth inhibition is -38.1%.

Turning to `CC(C)C(Nc1ncnc2nc[nH]c12)C(=O)O` (stereo unspecified), the growth inhibition was -15.2%.
